“And” between values parts separate entries of the source, which are not always exact repeats. Identical values can stand only once. Out of some 5,500 compounds screened, about 2,000 (36%) were called active. Inconclusive results (about 18%) are left out. No stated cut-off is given here; in the data, active means normalized growth mostly below about 0.91 (no sharp cut-off); inconclusive means no clear call, values can overlap the other calls; inactive means mostly above about 0.92. Some of the results follow.
Assay: chemical genetic growth profiling, strain panel (AID 1159580);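 further: tested at 20 µM; growth read once vehicle control cultures reached saturation at 30 °C; 1 = growth at the plate median or of vehicle wells; lower values mean less growth of the strain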
Details: S. cerevisiae deletion strains, growth OD

Measured: normalized growth

CN=C(NC#N)NCCSCc1nc[nH]c1C
inactive: locus YAL013W, strain DEP1, active compounds read low 0.997 | locus YAL021C, strain ccr4, active compounds read low 1 | locus YAL026C, strain drs2, active compounds read low 0.997 | locus YAL030W, strain snc1, active compounds read low 0.998 | locus YAL040C, strain CLN3, active compounds read low 1.01 | locus YBL061C, strain skt5, active compounds read low 0.991 | locus YBR009C, strain hhf1, active compounds read low 0.998 | locus YBR021W, strain FUR4, active compounds read low 0.993 | locus YBR023C, strain chs3, active compounds read low 0.996 | locus YBR171W, strain sec66, active compounds read low 0.996 | locus YBR229C, strain ROT2, active compounds read low 0.969 | locus YBR231C, strain swc5, active compounds read low 1 | locus YBR279W, strain paf1, active compounds read low 0.996 | locus YCL011C, strain gbp2, active compounds read low 0.993 | locus YCL016C, strain dcc1, active compounds read low 0.989 | locus YCL029C, strain bik1, active compounds read low 0.979 | locus YCL061C, strain MRC1, active compounds read low 1 | locus YCL069W, strain vba3, active compounds read low 1.01 | locus YCR088W, strain abp1, active compounds read low 0.998 | locus YDL005C, strain med2, active compounds read low 1.01 | locus YDL035C, strain GPR1, active compounds read low 1.01 | locus YDL040C, strain nat1, active compounds read low 1.01 | locus YDL074C, strain BRE1, active compounds read low 1.01 | locus YDL101C, strain DUN1, active compounds read low 0.984 | locus YDL134C, strain PPH21, active compounds read low 1 | locus YDL185W, strain tfp1, active compounds read low 0.977 | locus YDL192W, strain arf1, active compounds read low 0.995 | locus YDR001C, strain nth1, active compounds read low 1 | locus YDR069C, strain doa4, active compounds read low 0.997 | locus YDR101C, strain arx1, active compounds read low 0.992 | locus YDR137W, strain rgp1, active compounds read low 1.01 | locus YDR150W, strain NUM1, active compounds read low 1 | locus YDR159W, strain sac3, active compounds read low 0.997 | locus YDR162C, strain NBP2, active compounds read low 0.994 | locus YDR195W, strain ref2 0.976 | locus YDR297W, strain sur2, active compounds read low 0.997 | locus YDR318W, strain mcm21, active compounds read low 0.999 | locus YDR334W, strain swr1, active compounds read low 0.996 | locus YDR335W, strain msn5, active compounds read low 1.01 | locus YDR363W, strain ESC2, active compounds read low 0.998 | locus YDR388W, active compounds read low 0.991 | locus YDR392W, strain spt3, active compounds read low 0.905 | locus YDR502C, strain sam2, active compounds read low 1.02 | locus YEL003W, strain gim4, active compounds read low 1.01 | locus YEL037C, strain rad23, active compounds read low 0.998 | locus YEL061C, strain CIN8 (second series), active compounds read low 1 | locus YEL061C, strain CIN8, active compounds read low 0.998 | locus YER002W, strain NOP16, active compounds read low 1.02 | locus YER015W, strain faa2, active compounds read low 1.01 | locus YER016W, strain bim1, active compounds read low 1 | locus YER110C, active compounds read low 0.975 | locus YER111C, strain swi4, active compounds read low 0.993 | locus YER155C, strain BEM2 (second series), active compounds read low 0.97 | locus YER155C, strain BEM2, active compounds read low 0.99 | locus YER167W, strain BCK2, active compounds read low 0.997 | locus YFR010W, strain ubp6, active compounds read low 1 | locus YGL078C, strain dbp3, active compounds read low 0.989 | locus YGL086W, strain mad1, active compounds read low 1 | locus YGL167C, strain pmr1, active compounds read low 0.995 | locus YGL173C, strain kem1, active compounds read low 0.997 | locus YGL227W, strain vid30, active compounds read low 0.991 | locus YGL240W, strain doc1, active compounds read low 0.986 | locus YGL248W, strain PDE1, active compounds read low 0.993 | locus YGL253W, strain hxk2, active compounds read low 0.997 | locus YGR078C, strain PAC10, active compounds read low 0.996 and 1.01 | locus YGR135W, strain pre9, active compounds read low 0.992 | locus YGR229C, strain SMI1, active compounds read low 0.996 | locus YGR252W, strain gcn5, active compounds read low 1.1 | locus YHR013C, strain ard1, active compounds read low 0.972 | locus YHR027C, strain rpn1, active compounds read low 0.993 | locus YHR030C, strain SLT2, active compounds read low 0.977 and 1.03 | locus YHR079C, strain IRE1 (second series), active compounds read low 0.986 | locus YHR079C, strain IRE1, active compounds read low 1.07 | locus YHR094C, strain hxt1, active compounds read low 0.99 | locus YHR129C, strain ARP1, active compounds read low 0.985 | locus YHR142W, strain chs7, active compounds read low 0.998 | locus YHR200W, strain rpn10, active compounds read low 0.99 | locus YIL066C, strain RNR3, active compounds read low 0.998 | locus YIL073C, strain SPO22, active compounds read low 1.01 | locus YIL125W, strain kgd1, active compounds read low 0.992 | locus YIR030C, strain dcg1, active compounds read low 0.991 | locus YJL092W, strain hpr5, active compounds read low 0.994 | locus YJL095W, strain BCK1 (second series), active compounds read low 0.996 | locus YJL095W, strain BCK1, active compounds read low 0.952 and 1.02 | locus YJL115W, strain asf1, active compounds read low 1 | locus YJL129C, strain trk1, active compounds read low 1.01 | locus YJL134W, strain LCB3, active compounds read low 0.996 | locus YJL154C, strain vps35, active compounds read low 1.01 | locus YJL164C, strain tpk1, active compounds read low 0.992 | locus YJL166W, strain qcr8, active compounds read low 1 | locus YJL168C, strain set2, active compounds read low 0.983 | locus YJL187C, strain SWE1 (second series), active compounds read low 0.988 | locus YJL187C, strain SWE1, active compounds read low 1 | locus YJR043C, strain POL32, active compounds read low 0.98 | locus YJR066W, strain TOR1, active compounds read low 0.997

From PubChem BioAssay AID1159580 (chemical genetic matrix, 2015)
